# Laboratory results taken from the antibiotic and cytotoxicity screens of Wong et al. (2023).
# Out of some 39,000 compounds screened, about 1,500 (3.8%) were called active. What follows is part of a selection rich in actives, with near analogues and random picks from the rest.
# System: HSkMC (human skeletal muscle cells)
# Experiment: cytotoxicity call (relative viability < 0.9)
# Conditions: 10 µM
row,Structure (SMILES),cytotoxicity call
1,C[C@@H](NC(=O)C[C@@H]1CC[C@H](NC(=O)CN2CCOCC2)[C@H](CO)O1)c1ccccc1,inactive
2,COc1ccc(S(=O)(=O)N(C)C[C@@H]2Oc3ccc(NC(=O)Nc4ccc(Cl)c(Cl)c4)cc3CC(=O)N([C@@H](C)CO)C[C@@H]2C)cc1Cl,active
3,C[C@H](CO)N1C[C@H](C)[C@@H](CN(C)S(=O)(=O)c2cccs2)OCCCC[C@H](C)Oc2ccc(NS(=O)(=O)c3ccc(Cl)cc3)cc2C1=O,inactive
4,COc1cc([C@@H]2c3cc4c(cc3[C@@H](O[C@@H]3O[C@@H]5CO[C@@H](C)O[C@H]5[C@H](O)[C@H]3O)[C@H]3COC(=O)[C@H]23)OCO4)cc(OC)c1O,active
5,CNC(=O)CN1C(=O)[C@@H]2[C@@H](C1=O)[C@@H]1C=C[C@@H]2C1,inactive
6,CN(C)CC(=O)OCC(O)C(O)C(O)C(O)C(=O)[O-].[Na+] (stereo not given),inactive
7,CC(C)NC(=O)[C@@H](N)c1ccccc1,inactive
8,C[C@H](CO)N1C[C@H](C)[C@@H](CN(C)Cc2ccccc2)OCCCC[C@H](C)Oc2ccc(NC(=O)Nc3cccc4ccccc34)cc2C1=O,active
9,C[C@H]1CN([C@@H](C)CO)C(=O)c2cc(NS(=O)(=O)c3ccc(Cl)cc3)ccc2O[C@H]1CN(C)Cc1ccc(-c2ccccc2)cc1,inactive
10,Cc1ccc(-c2nn[nH]n2)n1C,inactive
11,Cc1sc(Nc2ccccc2)nc1-c1ccc(Cl)cc1,inactive
12,C[C@H]1CN([C@@H](C)CO)C(=O)Cc2cc(NC(=O)C3CCCCC3)ccc2O[C@@H]1CN(C)Cc1ccc(Oc2ccccc2)cc1,inactive
13,C[C@@H]1CN([C@H](C)CO)C(=O)c2cc(NS(=O)(=O)c3ccc(F)cc3)ccc2O[C@@H]1CN(C)Cc1ccc(Cl)c(Cl)c1,inactive
14,C[C@H]1CN([C@@H](C)CO)C(=O)Cc2cc(NS(=O)(=O)c3cccs3)ccc2O[C@H]1CN(C)Cc1ccc(Oc2ccccc2)cc1,inactive
15,Cn1c(=O)c2c(ncn2CC(O)CO)n(C)c1=O (stereo not given),inactive
16,C[C@@H]1CN([C@@H](C)CO)C(=O)c2cc(NC(=O)Nc3ccc(C(F)(F)F)cc3)ccc2O[C@@H](C)CCCCO[C@@H]1CN(C)Cc1ccc(C(F)(F)F)cc1,inactive
17,Cc1ccc(S(=O)(=O)Nc2ccc3c(c2)CC(=O)N([C@H](C)CO)C[C@@H](C)[C@@H](CN(C)S(=O)(=O)c2ccc(F)cc2)O3)cc1,inactive
18,COc1ccc(S(=O)(=O)Nc2ccc3c(c2)C(=O)N([C@H](C)CO)C[C@H](C)[C@H](CN(C)S(C)(=O)=O)OCCCC[C@@H](C)O3)cc1,inactive
19,C[C@H]1CN([C@@H](C)CO)C(=O)c2cccc(NC(=O)Nc3ccc(C(F)(F)F)cc3)c2O[C@@H]1CN(C)CC1CCCCC1,active
20,C[C@@H]1CN([C@@H](C)CO)C(=O)Cc2cc(NC(=O)Nc3ccc(F)cc3)ccc2O[C@H]1CN(C)Cc1ccc(Oc2ccccc2)cc1,inactive
21,COc1ccc(NC(=O)Nc2cccc3c2O[C@H](CN(C)Cc2ccc(-c4ccccc4)cc2)[C@H](C)CN([C@H](C)CO)C3=O)cc1,active
22,CCCCCCCCNC(C)C(O)c1ccc(SC(C)C)cc1 (stereo not given),active
23,COc1ccc(S(=O)(=O)N(C)C[C@@H]2OCCCC[C@H](C)Oc3ccc(NC(=O)Nc4ccccc4)cc3C(=O)N([C@@H](C)CO)C[C@@H]2C)cc1,inactive

row,Structure (SMILES),cytotoxicity call
1,COc1ccc(NC(=O)Nc2ccc3c(c2)C(=O)N([C@@H](C)CO)C[C@@H](C)[C@@H](CN(C)C(=O)NC2CCCCC2)OCCCC[C@H](C)O3)cc1,inactive
2,C[C@H](CO)N1C[C@H](C)[C@H](CN(C)Cc2ccc(C(=O)Nc3ccccc3N)cc2)Oc2ccc(NC(=O)Cc3cn(C)c4ccccc34)cc2C1=O,inactive
3,COc1ccc(NC(=O)Nc2cccc3c2O[C@@H](CN(C)Cc2ccc(C(F)(F)F)cc2)[C@@H](C)CN([C@H](C)CO)C3=O)cc1,inactive
4,COCCOC(=O)N1C(=O)[C@@]2(c3cc(C#CC4=CCCCC4)ccc31)[C@H](C(=O)N1CCc3cc(OC)c(OC)cc3C1)[C@H]1C(=O)O[C@H](c3ccccc3)[C@H](c3ccccc3)N1[C@@H]2c1ccccc1OCCO,active
5,C[C@@H]1CN([C@H](C)CO)C(=O)c2cc(NC(=O)c3ccncc3)ccc2O[C@@H](C)CCCCO[C@@H]1CN(C)S(=O)(=O)c1ccc(Cl)cc1,inactive
6,C[C@@H]1CCCCO[C@@H](CN(C)CC2CCCCC2)[C@H](C)CN([C@H](C)CO)C(=O)c2cc(NC(=O)Nc3cccc4ccccc34)ccc2O1,active
7,Nc1nc(F)nc2c1ncn2[C@@H]1O[C@H](CO)[C@@H](O)[C@H]1O,active
8,C[C@H](CO)N1C[C@H](C)[C@@H](CN(C)C(=O)c2ccccn2)Oc2cc(C#Cc3ccc(F)cc3)ccc2S1(=O)=O,inactive
9,C[C@@H]1CCCCO[C@@H](CN(C)Cc2ccc(C(F)(F)F)cc2)[C@@H](C)CN([C@@H](C)CO)C(=O)c2cc(NS(=O)(=O)c3ccc(Cl)cc3)ccc2O1,inactive
10,Cc1noc(C)c1S(=O)(=O)Nc1ccc2c(c1)C(=O)N([C@H](C)CO)C[C@@H](C)[C@@H](CN(C)Cc1ccc(C(F)(F)F)cc1)OCCCC[C@H](C)O2,inactive
11,COc1ccccc1CN(C)C[C@H]1OCc2ccccc2-c2c(n(C)c3ccccc23)C(=O)N([C@H](C)CO)C[C@H]1C,inactive
12,C[C@@H]1CN([C@H](C)CO)C(=O)c2cc(NC(=O)Cn3cnnn3)ccc2O[C@H]1CN(C)Cc1ccc(-c2ccccc2)cc1,inactive
13,Cc1noc(C)c1S(=O)(=O)N(C)C[C@H]1Oc2ccc(NS(=O)(=O)c3cccs3)cc2CC(=O)N([C@H](C)CO)C[C@H]1C,inactive
14,CC[C@@H](C)N1C(=O)CC[C@H]1C(=O)O,inactive
15,C[C@@H]1CN([C@H](C)CO)C(=O)c2cc(NS(=O)(=O)c3ccc(Cl)cc3)ccc2O[C@@H](C)CCCCO[C@H]1CN(C)C(=O)C1CCCCC1,inactive
16,CCS(=O)(=O)Nc1ccc2c(c1)C(=O)N(C)[C@@H]1CC[C@H](CC(=O)NCCCN3CCOCC3)O[C@@H]1CO2,inactive
17,COc1ccc(-c2cn(CCNC(=O)[C@H](Cc3ccccc3)NS(=O)(=O)c3ccc(C)cc3)nn2)cc1OC,inactive
18,C=CC[C@@H](CC(=O)N(CCO)Cc1ccccc1)C(=O)N[C@@H](COC(=O)[C@H](CC=C)CC(=O)OC(C)(C)C)Cc1c[nH]c2ccccc12,inactive
19,O=C(C[C@H]1C[C@H]2c3cc(NC(=O)c4ccc5c(c4)OCO5)ccc3O[C@H]2[C@@H](CO)O1)NCc1cccnc1,inactive
20,C[C@H]1CN([C@@H](C)CO)C(=O)c2cc(NS(=O)(=O)c3ccccc3)ccc2O[C@@H]1CN(C)Cc1ccc(-c2ccccc2)cc1,inactive
21,CC=Cc1ccc2n(c1=O)C[C@H]1[C@H](CO)[C@@H](C(=O)NC3CCC3)[C@@H]2N1S(=O)(=O)c1cn(C)cn1,inactive
22,Cc1ccc(S(=O)(=O)Nc2ccc3c(c2)CC(=O)N([C@@H](C)CO)C[C@@H](C)[C@H](CN(C)Cc2ccc(C(F)(F)F)cc2)O3)cc1,inactive
